Molecules are shown by their SMILES. Inconclusive results are not listed. The source made the active and inactive calls. The call rests on the fitted dose curve; in most records, active means well fitted curve in the direction sought with a large enough effect; inconclusive means small, poorly fitted or top-dose-only effect, or another doubt; inactive means no such curve, though single readings can be large; an effect the other way counts as inactive or inconclusive.

Among the data in PubChem BioAssay (NCATS) are Potency values, retold here.

A short description of assay [1]: S16 Schwann cell PMP22 intronic element firefly luciferase assay (AID 624032). Further: nearly all actives have a fitted effect of over 30% in size. The method in brief:
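Rat S16 Schwann cells stably carrying a PMP22 intronic element-driven Fluc reporter were seeded overnight, then exposed to compounds for 24 h at 37 °C. Luminescence was normalized to PTC124 (positive control) and DMSO (0% activity).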

Another assay has as its system 3D7. Briefly: qHTS profiling for inhibitors of Plasmodium falciparum proliferation (AID 504749). Further: nearly all actives have a fitted effect of over 60% in size. Further: potency means the concentration at half of the fitted maximal effect. The conditions noted are these: P. falciparum in erythrocytes, SYBR Green DNA, 72 h; series mostly up to 28.7 µM. The method in brief: (§1)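 Quantitative HTS: compounds pinned into medium, infected erythrocytes added (0.3% parasitemia, 2.5% hematocrit), 72 h culture at 37 C under 5% CO2. Saponin/Triton lysis with SYBR Green I, overnight RT, then fluorescence read.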
(In qHTS, concentration-response curves come from the screen itself.)

For another assay, the system named is ATS95. The description is as above. The conditions noted are these: P. falciparum in erythrocytes, SYBR Green DNA, 72 h; series mostly up to 28.7 µM. Summed up:
as §1

For the next assay, the system named is C2A. Described as above. The conditions noted are these: P. falciparum in erythrocytes, SYBR Green DNA, 72 h; series mostly up to 28.7 µM. The method in brief: as §1
The subject of another assay is CP191. Described as above. The settings on record: P. falciparum in erythrocytes, SYBR Green DNA, 72 h; series mostly up to 28.7 µM. The method in brief: as §1
The test system of another assay is CP217. Described as above. The conditions noted are these: P. falciparum in erythrocytes, SYBR Green DNA, 72 h; series mostly up to 28.7 µM. Summed up:
as §1

The next assay has as its system CP250. The assay is described as above. The conditions noted are these: P. falciparum in erythrocytes, SYBR Green DNA, 72 h; series mostly up to 28.7 µM. The method in brief: as §1
The test system of a further assay is CP260. The assay is described as above. The conditions noted are these: P. falciparum in erythrocytes, SYBR Green DNA, 72 h; series mostly up to 28.7 µM. Summed up:
as §1

For a further assay, the system named is CP335. The assay is described as above. The conditions noted are these: P. falciparum in erythrocytes, SYBR Green DNA, 72 h; series mostly up to 28.7 µM. The method in brief:
as §1

The test system of the next assay is DFO2036. The description is as above. The settings on record: P. falciparum in erythrocytes, SYBR Green DNA, 72 h; series mostly up to 28.7 µM. The method in brief:
as §1

In a further assay the test system is DIV14. The description is as above. The conditions noted are these: P. falciparum in erythrocytes, SYBR Green DNA, 72 h; series mostly up to 28.7 µM. The method in brief:
as §1

A further assay relates to DIV17. The assay is described as above. The conditions noted are these: P. falciparum in erythrocytes, SYBR Green DNA, 72 h; series mostly up to 28.7 µM. The method in brief:
as §1

The next assay concerns DIV30. Described as above. The settings on record: P. falciparum in erythrocytes, SYBR Green DNA, 72 h; series mostly up to 28.7 µM. The method in brief: as §1
The next assay deals with P94_40. Described as above. The conditions noted are these: P. falciparum in erythrocytes, SYBR Green DNA, 72 h; series mostly up to 28.7 µM. The method in brief: as §1
The subject of the next assay is PAD. The assay is described as above. The conditions noted are these: P. falciparum in erythrocytes, SYBR Green DNA, 72 h; series mostly up to 28.7 µM. The method in brief:
as §1

For another assay, the system named is PC26. Described as above. The settings on record: P. falciparum in erythrocytes, SYBR Green DNA, 72 h; series mostly up to 28.7 µM. The method in brief: as §1
For a further assay, the system named is SC27B. The assay is described as above. The conditions noted are these: P. falciparum in erythrocytes, SYBR Green DNA, 72 h; series mostly up to 28.7 µM. Summed up:
as §1

In a further assay the test system is TAB113. The assay is described as above. The settings on record: P. falciparum in erythrocytes, SYBR Green DNA, 72 h; series mostly up to 28.7 µM. Summed up:
as §1

The subject of the next assay is TAB165. The assay is described as above. The settings on record: P. falciparum in erythrocytes, SYBR Green DNA, 72 h; series mostly up to 28.7 µM. Summed up: as §1
The subject of another assay is 7G8. Described as above. The conditions noted are these: P. falciparum in erythrocytes, SYBR Green DNA, 72 h; series mostly up to 28.7 µM. The method in brief: as §1

As to `CC(=O)O[C@]1(C(C)=O)CCC2C3CCC4=CC(=O)CCC4(C)C3(F)C(O)CC21C` (stereo partly drawn), the Potency entry (in [1]; in the assay with 3D7; in the assay with ATS95; in the assay with C2A; in the assay with CP191; with CP217) was “inactive” each time. Further, the Potency entry with CP250, in the assay with CP260, in the assay with CP335, with DFO2036, with DIV14 and in the assay with DIV17 was “inactive” each time. Also, the Potency result in the assay on DIV30, in the assay on P94_40, with PAD, in the assay with PC26, in the assay on SC27B and in the assay on TAB113 was “inactive” throughout. The Potency entry with TAB165 is “inactive”.

With `O=C(O)C(O)c1ccccc1` (stereo not drawn), the Potency entry (in [1]; in the assay on 3D7; in the assay on 7G8; in the assay with ATS95; in the assay on C2A; in the assay on CP191) was “inactive” throughout. The Potency result in the assay on CP217, in the assay with CP250, in the assay on CP260, with CP335, in the assay on DIV14 and in the assay on DIV17 was “inactive” each time. The Potency entry in the assay with DIV30, with P94_40, in the assay on PAD, with PC26, in the assay on SC27B and in the assay on TAB113 was “inactive” each time. The Potency entry in the assay with TAB165 was “inactive”.

Turning to `OC[C@@H](O)C(O[C@@H]1O[C@@H](CO)[C@H](O)[C@H](O)[C@H]1O)[C@H](O)[C@@H](O)CO` (stereo partly drawn), the Potency entry (in assay [1]; in the assay with 3D7; with 7G8; with ATS95; in the assay with CP191; with CP217) was “inactive” throughout. The Potency entry in the assay with CP250, in the assay with CP260, in the assay on CP335, in the assay with DFO2036, in the assay on DIV14 and with DIV17 was “inactive” each time. Moreover, the Potency entry in the assay on DIV30, in the assay with P94_40, with PAD, with PC26, with SC27B and with TAB113 was “inactive” in each case. In addition, the Potency entry with TAB165 is “inactive”.

Take `C[C@@H](O)[C@@H]1C(=O)N2C(C(=O)O)=C([C@H]3CCCO3)S[C@H]12`: the Potency result (in assay [1]; in the assay on 3D7; in the assay on 7G8; in the assay on ATS95; in the assay with C2A; in the assay with CP191) was “inactive” in each case. Further, the Potency result in the assay on CP217, with CP250, with CP260, in the assay with CP335, in the assay on DFO2036 and in the assay on DIV14 was “inactive” each time. Also, the Potency result with DIV17, with DIV30, with P94_40, in the assay with PAD, with PC26 and with SC27B was “inactive” throughout. For the same compound, the Potency entry in the assay on TAB113 and with TAB165 was “inactive” throughout.

On to `NC(CSSCC(N)C(=O)O)C(=O)O` (stereo not drawn), for which the Potency entry (in [1]; in the assay on 3D7; with 7G8; with ATS95; in the assay on C2A; in the assay on CP191) was “inactive” throughout. In addition, the Potency result in the assay on CP217, in the assay with CP250, in the assay on CP260, with CP335, in the assay on DFO2036 and in the assay on DIV14 was “inactive” throughout. In addition, the Potency result in the assay with DIV17, in the assay on DIV30, in the assay with P94_40, in the assay with PAD, in the assay with PC26 and in the assay with SC27B was “inactive” each time. Also, the Potency entry with TAB113 and in the assay on TAB165 was “inactive” throughout.

Consider `C[C@]12CC[C@@H]3c4ccc(O)cc4C[C@@H](CCCCCCCCCS(=O)CCCC(F)(F)C(F)(F)F)C3[C@@H]1CC[C@@H]2O` (stereo partly drawn), for which the Potency was 10 µM (active) in the assay on 3D7; 1.78 µM (active) in the assay with 7G8; 8.91 µM (active) in the assay with ATS95; 10 µM (active) in the assay on C2A; 7.94 µM (active) with CP191; 8.91 µM (active) in the assay with CP217. Further, the Potency in the assay with CP260 was 8.91 µM (active); in the assay on CP335, 13.5 µM (active); in the assay on DFO2036, 11.2 µM (active); in the assay with DIV14, 3.01 µM (active); in the assay on DIV17, 4.78 µM (active); in the assay with DIV30, 3.79 µM (active). Besides, the Potency with P94_40 was 5.62 µM (active); in the assay with PAD, 3.98 µM (active); in the assay with PC26 it was 3.38 µM (active); with SC27B, 2.82 µM (active); with TAB113, 4.47 µM (active); in the assay with TAB165, 2.24 µM (active).

As to `C[C@@H]1CCN(C(=O)[C@H](CCCNC(=N)N)NS(=O)(=O)c2cccc3c2NC[C@H](C)C3)[C@@H](C(=O)O)C1`, the Potency result (in assay [1]; in the assay on 3D7; in the assay with 7G8; in the assay with ATS95; with C2A; with CP191) was “inactive” in each case. Also, the Potency result in the assay on CP217, in the assay with CP250, in the assay on CP260, in the assay on CP335, in the assay with DFO2036 and in the assay with DIV14 was “inactive” each time. Moreover, the Potency entry in the assay with DIV17, in the assay with DIV30, in the assay with P94_40, in the assay with PAD, with PC26 and with SC27B was “inactive” throughout. In addition, the Potency result with TAB113 and in the assay on TAB165 was “inactive” throughout.

On to `Cc1cc2nc3c(=O)[nH]c(=O)nc-3n(CC(O)C(O)C(O)COP(=O)(O)O)c2cc1C` (stereo not drawn), for which the Potency entry in the assay with 3D7, with 7G8, with ATS95, in the assay on C2A, in the assay with CP217 and with CP250 was “inactive” each time. The Potency entry with CP260, with CP335, in the assay on DFO2036, in the assay with DIV17, with DIV30 and in the assay on P94_40 was “inactive” in each case. The Potency result with PAD, with PC26, in the assay on SC27B, with TAB113 and with TAB165 was “inactive” each time.

On to `CCN(CC)C(=O)[C@@]1(c2ccccc2)C[C@@H]1CN`, for which the Potency entry (in assay [1]; with 3D7; in the assay with ATS95; in the assay with C2A; in the assay on CP191; in the assay on CP217) was “inactive” each time. The Potency entry with CP250, in the assay with CP260, in the assay with CP335, in the assay with DFO2036, with DIV30 and in the assay on P94_40 was “inactive” in each case. The Potency result in the assay with PAD, in the assay on SC27B, in the assay on TAB113 and with TAB165 was “inactive” in each case.

As to `COc1cc(/C=C2\CCC/C(=C\c3ccc(O)c(OC)c3)C2=O)ccc1O`, the Potency is 11.2 µM (active) in the assay with 3D7; 2 µM (active) with 7G8; 10 µM (active) in the assay on ATS95; 10 µM (active) with CP191; 11.2 µM (active) with CP217; 10 µM (active) in the assay with CP250. The Potency is 12.6 µM (active) in the assay with CP260; 12 µM (active) with CP335; 11.2 µM (active) in the assay on DFO2036; 6.75 µM (active) in the assay with DIV14; 9.53 µM (active) in the assay with DIV17; 8.49 µM (active) in the assay with DIV30. The Potency is 12.6 µM (active) in the assay with P94_40; 7.08 µM (active) in the assay with PAD; 10.7 µM (active) in the assay with PC26; 11.2 µM (active) in the assay on SC27B; 8.91 µM (active) in the assay with TAB113; 12.6 µM (active) in the assay with TAB165.

Consider `CC(C)C(=O)OCC(=O)[C@@]12OC(C3CCCCC3)O[C@@H]1CC1C3CCC4=CC(=O)C=C[C@]4(C)C3[C@@H](O)C[C@@]12C` (stereo partly drawn), for which the Potency is 1 µM (active) in the assay on 3D7; 0.447 µM (active) with 7G8; 0.708 µM (active) with ATS95; 1.26 µM (active) in the assay on C2A; 0.708 µM (active) with CP191; 0.794 µM (active) in the assay with CP217. The Potency in the assay with CP250 is 1.12 µM (active); in the assay with CP260, 0.708 µM (active); with CP335, 0.601 µM (active); in the assay on DFO2036, 0.501 µM (active); with DIV14, 1.51 µM (active); with DIV17, 1.35 µM (active). The Potency was 0.891 µM (active) in the assay on P94_40; 1 µM (active) with PAD; 1.26 µM (active) with SC27B; 1.12 µM (active) with TAB113; 0.891 µM (active) with TAB165.
